According to PubChem BioAssay (NCI):
Several values for one entry are separate records, joined by “and”; a condition that tells them apart may be missing. Equal values may be shown once. This is part of a sample that, as a whole, favours compounds with a hit. Of some 79,000 tested, about 15% had one in any assay. More than one record can exist for a structure, and the calls need not agree. Activity calls are given as the source filed them. No stated cut-off is given here; in the data, active means growth inhibition above about 70%; inactive means the rest.

Experiment: NCI Yeast Anticancer Drug Screen. Data for the mlh1 rad18 strain (AID 175)
Settings: S. cerevisiae mlh1 rad18 strain growth inhibition, stronger effect = higher value
Method: Growth inhibition of yeast strains with defined genetic alterations is measured as a screen for potential anti-cancer activity. Selected strains with alterations in DNA damage repair or cell cycle control were exposed to compounds and growth inhibition was measured relative to vehicle treated controls. The strain used in this assay is mlh1 rad18

[1] = at 5.0 µM (retest, dose inferred, filed as 0.5)
[2] = at 50.0 µM (retest, dose inferred, filed as 5.0)

Row | SMILES | growth inhibition [1] | growth inhibition [2] | growth inhibition (at 50.0 µM)
1 | COc1cc(NCCCCCCC2CCCCN2)c2ncccc2c1 (configuration not stated) | 3% (inactive) and 2% (inactive) | 89% (active) and 78% (active) | 61% (inactive) and 94.5% (active)
2 | COc1ccc(CC(=O)c2ccc(O)cc2O)cc1 | 19% (inactive) | 97% (active) | 53.1% (inactive)
3 | CCc1[nH]c(=O)nc(N)c1-c1ccc(N2CCCCC2)c([N+](=O)[O-])c1 | -22% (inactive) | -12% (inactive) | 90.8% (active)
4 | C[n+]1c2cc(N)ccc2cc2ccc(N)cc21 | 28% (inactive) and 100% (active) | 97% (active) and 100% (active) | 91.3% (active) and 83.5% (active)
5 | CC(C)c1ccc(C=Nc2ccc(SSc3ccc(N=Cc4ccc(C(C)C)cc4)cc3)cc2)cc1 | 25% (inactive) | -11% (inactive) | 76.4% (active)
6 | O=c1[nH]c(SCc2c(Cl)c(Cl)c(Cl)c(Cl)c2Cl)nc(=S)[nH]1 | 2% (inactive) | 86% (active) | 70.8% (active)
7 | CN(C)/C=C1\CCc2ccc([N+](=O)[O-])cc2C1=O | 29% (inactive) | 35% (inactive) | -28.4% (inactive)
8 | Clc1ccc2c(c1)[nH]c1c2nc2ccccn21 | 11% (inactive) | 98% (active) | -14.4% (inactive) and 80.4% (active)
9 | O=S(=O)(O)c1ccc(-c2c3nc(c(-c4ccc(S(=O)(=O)O)cc4)c4ccc([nH]4)c(-c4ccc(S(=O)(=O)O)cc4)c4nc(c(-c5ccc(S(=O)(=O)O)cc5)c5ccc2[nH]5)C=C4)C=C3)cc1 | 74% (active) and 93% (active) | 92% (active) and 93% (active) | 96% (active) and 91.2% (active)
10 | CSC1SCC2C(=O)N(C)C(C(C)C)C(=O)OCC(NC(=O)c3cnc4ccccc4n3)C(=O)NC(C)C(=O)N(C)C1C(=O)N(C)C(C(C)C)C(=O)OCC(NC(=O)c1cnc3ccccc3n1)C(=O)NC(C)C(=O)N2C (configuration not stated) | 6% (inactive) and 98% (active) | 98% (active) and 97% (active) | 99% (active) and 90.2% (active)
11 | COc1cc2c(cc1OC)C(Cc1c3ccccc3cc3ccccc13)N(C)CC2 (configuration not stated) | 3% (inactive) | 56% (inactive) | 99.4% (active)
12 | CC(C)C1=CC23CCC4C(C)(C(=O)O)CCCC4(C)C2CC1C1C(=O)OC(=O)C13 (configuration not stated) | 90% (active) | 99% (active) | 99.4% (active) and 99.5% (active)
13 | CC1=CC(=Nc2ccc(N(C)C)cc2)C=CC1=O | -3% (inactive) | 9% (inactive) | 16.4% (inactive) and 66.2% (inactive)
14 | N#CC1(C2SCCS2=O)C2=C(C(=O)c3ccccc3C2=O)N2CCCC21 (configuration not stated) | 17% (inactive) | 67% (inactive) | 89.9% (active)
